Our source for the inhibition values is PubChem BioAssay AID1554 (Broad Institute, 2009).

Screen size: about 300,000 compounds; about 520 (0.17%) were called active. The sample as a whole holds a higher share of actives than the screen did. Unmarked numbers belong to inactive results. Cut-off read from the data, not from the text of the source: active = inhibition above about 50%; inconclusive = no clear call, values can overlap the other calls; inactive = below that.

The nature of the assay: PubChem AID 1554. Conditions: BJeLR (HRASV12) viability, CellTiter-Glo ATP luminescence, 48 h; stronger effect = higher value; concentration not given here.
On to `CCCCCC(O)(CCN1CCCCC1)c1ccccc1` (stereo not drawn), for which the inhibition is -2.94%.
Consider `CSc1n[nH]c(=S)n1N`, for which the inhibition is 6.98%.
For the molecule `NC(=O)C1CC(=O)N(c2ccc(OCC(=O)NCc3ccccc3)cc2)C1` (stereo not drawn), the inhibition was -5.85%.
Regarding `Cc1cc(Oc2ccc(Cl)cc2)nc(SCC(=O)c2ccccc2)n1`, the inhibition was -7.21%.
Under `O=C(c1cccc(F)c1)N1CCC(O)(c2cccnc2)CC1` stands 1.27%; under `CCc1ccc(OCC2c3cc(OC)c(OC)cc3CCN2C(C)=O)cc1` (stereo not drawn), -19.6%.
As to `CCOC(=O)c1sc(C)c2c1NC(C)(c1cccc3ccccc13)NC2=O` (stereo not drawn), the inhibition is -6.51%.
In the case of `COc1cc(/C=C(\C#N)c2nc3ccccc3[nH]2)ccc1O` it was -5.76%.
Consider `CCOC(=O)c1cccc(NC(=O)CCn2nnc3ccccc32)c1`, for which the inhibition is 5.93%.
For the molecule `CC12CCC(C(=O)N(CCC#N)CCC#N)(CC1=O)C2(C)C` (stereo not drawn), the inhibition was -15.4%.
Under `CCN1C(=O)[C@@H]2[C@@H](c3ccc(-c4ccccc4)cc3)N3CCCC[C@@]3(C(=O)OC)[C@@H]2C1=O` stands 6.3%.
In the case of `CC(OC(=O)CN1C(=O)C2CCCCC2C1=O)C(=O)Nc1ncc(Cl)cc1Cl` (stereo not drawn) it was 6.26%; in that of `O=C(CCC(=O)NNc1nc2ccccc2c2nc(-c3ccccc3)nn12)NCCCN1CCCC1=O`, 0.872%.
In the case of `CC1(C)CC(=O)C(C=NCCN2CCN(C(=S)Nc3cccc(Cl)c3)CC2)=C(O)C1` it was 8.42%; in that of `CSCCC(NC(=O)COc1ccccc1)C(=O)OCCOc1ccc(F)cc1` (stereo not drawn), -6.51%; in that of `CC1CN(C2CCN(C(=O)COc3ccccc3)CC2)CC(C)O1` (stereo not drawn), -0.241%.
`CCCOc1ccc(C(=O)CCC(=O)OC(C)C(=O)Nc2ccc(NC(C)=O)cc2)cc1` (stereo not drawn): the inhibition is 0.465%.
`CC(NC(=O)Cn1cc(C(F)(F)F)cc(Cl)c1=O)c1ccccc1` (stereo not drawn): the inhibition was -4.93%.
In the case of `CCC(=C/c1sc2ccc3ccccc3c2[n+]1C)/C=C1\Sc2ccc3ccccc3c2N1C` it was 60.9% (active).
Turning to `O=C(CN1C(=O)c2cccnc2Oc2ccc(Cl)cc21)NCCc1ccccc1`, the inhibition is 2.42%.
Under `OCCn1c(-c2ccccc2)csc1=Nc1ccccc1` stands 3.02%; under `O=C(NCc1ccco1)c1ccc(NS(=O)(=O)c2cccc([N+](=O)[O-])c2)cc1`, 5.53%.
For `COc1cc([N+](=O)[O-])ccc1NC(=S)N1CCN(c2ccccn2)CC1`, the inhibition was -1.41%.
Under `COc1cccc(-c2cc(C(=O)N3CCN(c4ccccc4OC)CC3)no2)c1` stands -5.2%; under `O=C(NNC(=O)c1ccccc1[N+](=O)[O-])Nc1ccccc1C(F)(F)F`, 1.35%.
`O=C(CCC(=O)n1ncc2ccccc21)NCc1ccccc1Cl`: the inhibition is 2.75%.
Take `COc1ccccc1C(=O)NCCn1cc(SCC(=O)NCc2ccco2)c2ccccc21`: the inhibition was -1.46%.
Under `O=C(NCCOc1cccnc1)c1ccc(OC2CCN(Cc3ccccn3)CC2)cc1` stands 113% (active); under `Brc1ccc2c(c1)[C@H]1OCC[C@H]1[C@@H](c1cccs1)N2`, 10.2%; under `Cc1ccc(Oc2nc(-c3ccccn3)nc3ccccc23)cc1`, 4.2%.
Under `Cn1cc(CNC(=O)c2ccc(OC3CCN(Cc4ccccn4)CC3)cc2)cn1` stands 2.21%; under `CCOC(=O)/C(=C\c1ccc([N+](=O)[O-])cc1)C(=O)c1cc(C(C)=O)c(Nc2ccccc2)s1`, 58.8% (active).
Under `O=S(=O)(Cc1noc(-c2ccc(OC(F)(F)F)cc2)n1)c1ccc(F)cc1` stands -11.6%; under `CCCCCCCCCCCCn1ccc(=N)cc1`, 87.5% (active).
As for `CC(NC(=O)CC1SC(N)=NC1=O)c1ccccc1` (stereo not drawn), the inhibition was 4.16%.
In the case of `COc1ccc(C(C(O)C(=O)c2c[nH]c3ccccc23)N2CCN(c3ccccc3)CC2)cc1` (stereo not drawn) it was 0.745%; in that of `CCOC(=O)c1sc(NC(=O)CSc2nc(O)c(Cc3ccccc3)c(=O)[nH]2)nc1C`, 5.77%; in that of `Cc1ccc(CSCCNC(=O)CN(c2ccc(F)cc2)S(C)(=O)=O)cc1`, -8.45%.
In the case of `CCOC(=O)c1c(C)nc(-c2ccccc2)nc1NC(=O)C(C)C` it was -1.6%; in that of `COC(=O)CN1C(=O)C(C)(C)Oc2ccc(C(=O)Nc3cccc(OC)c3)cc21`, -4.31%.
As for `O=c1c(Cl)c(NC2CC2)cnn1-c1ccccc1`, the inhibition is -3.03%.
`Brc1ccc2ncnc(NCc3cccnc3)c2c1`: the inhibition was 4.75%.
`O=C(/C=C/c1ccc([N+](=O)[O-])o1)NNC(=O)c1ccc(F)cc1`: the inhibition was 60.3% (active).
In the case of `COC(=O)C(C(=O)Nc1cccc(Cl)c1C)C1CCCC1` (stereo not drawn) it was -7.59%; in that of `COc1ccccc1C1C2=C(COC2=O)Nc2cc3c(cc21)OCO3` (stereo not drawn), 71.8% (active); in that of `N#Cc1c(-c2cccs2)nc(SCC(=O)c2ccc(Br)cc2)[nH]c1=O`, -2.63%.
As for `S=c1[nH]ccn1-c1ccc(Cl)cc1`, the inhibition is 1.81%.
Take `CC12C(=O)N(n3cnnc3)C(=O)C1C1C=CC2C1` (stereo not drawn): the inhibition was 6.14%.
Under `COc1cc(CN2CCN(Cc3ccc(C)cc3)CC2)c([N+](=O)[O-])cc1OC` stands 1.71%.
Under `Clc1ccc2c(c1)C1=C(C(c3ccncc3)O2)C(c2ccc(Br)cc2)n2ncnc2N1` (stereo not drawn) stands -10%; under `Cc1ccc(NC(=O)/C(=C/c2ccc([N+](=O)[O-])cc2)NC(=O)c2ccccc2)cc1`, -1.53%.
In the case of `Cc1cccc(-n2ncc(Cl)c(Cl)c2=O)c1` it was 90.5% (active); in that of `COc1ccc(C(=O)O)cc1S(=O)(=O)NCc1cccnc1`, 4.17%.
Regarding `COc1ccc(C(=O)N[C@H](C(=O)NCc2ccccc2)C(C)C)cc1`, the inhibition is -8.87%.
As for `CC(C)CC[n+]1ccn(C2=C([O-])c3ccccc3C(=O)/C2=N\S(=O)(=O)c2ccccc2)c1`, the inhibition is -5.54%.
Take `CN(c1ccccc1)S(=O)(=O)c1cccc(C(=O)NNC(=O)c2ccncc2)c1`: the inhibition was -13.6%.
For the molecule `CN(C)CCN(Cc1ccccc1)S(=O)(=O)c1csc(C(N)=O)c1`, the inhibition was 7.25%.
Regarding `CCCC(C(=O)NC1CCCC1)N(C(=O)Cn1nnc(-c2ccc(C)o2)n1)c1cccc(O)c1` (stereo not drawn), the inhibition is -0.539%.
In the case of `CC(C)n1c(-c2ccncc2)n[nH]c1=S` it was -1.2%; in that of `CC1(C)CC(N2CCN(C(c3ccccc3)c3ccccc3)CC2)=CC(=[N+]2CCCCC2)C1`, 70.6% (active).
In the case of `CC(C)CNC(=S)NC(=O)c1ccc(Cl)cc1` it was -11.5%; in that of `COc1ccc(S(=O)(=O)N2CCCCCC2)cc1C(=O)N(C)Cc1cccc(OC)c1OC`, -3.35%.
For the molecule `CC(=O)c1ccc(N2Cc3ccccc3C2)cc1`, the inhibition was -5.06%.
In the case of `COC(=O)c1ccc(OCC(O)CN(CCO)CC(O)Cn2ccc3ccccc32)cc1` (stereo not drawn) it was 1.45%.
In the case of `CCOc1ccc(C(CC(=O)O)NC(=O)C23CC4CC(CC(C4)C2)C3)cc1OC` (stereo not drawn) it was 8.09%; in that of `Cc1ccc(-c2cc(C(F)(F)F)n3ncc(C(=O)N4CCCCC4c4cccnc4)c3n2)cc1` (stereo not drawn), -3.16%; in that of `Nc1nc(-c2sc3nc4c(cc3c2N)CCCC4)nc(N2CCOCC2)n1`, -1.17%.
In the case of `Cc1cccc(NC(=O)/C=C/c2ccc3c(c2)OCO3)n1` it was -11.7%; in that of `COc1cccc(C(=O)Nc2ccc(N3CCCC3)cc2)c1`, 52.9% (active).
Consider `CCC(C)Sc1nc2c(cnn2-c2ccc(F)cc2)c(=O)[nH]1` (stereo not drawn), for which the inhibition is -2.29%.
Under `CCCCCCCCn1c2c(c(=N)c3c1CCC3)CCCC2` stands 24.6%; under `N#Cc1cccc(CN2CCC(=O)N([C@H](CO)c3ccccc3)CC2)c1`, 4.84%.
Take `O=C(N/N=C/c1ccc([N+](=O)[O-])o1)c1cn(-c2ccccc2)nc1-c1ccc(F)cc1`: the inhibition is -4.37%.
With `CCOC(=O)C1=C(c2ccc(OC)cc2)C(=O)c2ccccc2C1=O`, the inhibition is 110% (active).
In the case of `CN(C)/C=C(\C#N)C(=O)c1cccnc1Oc1ccc(F)cc1F` it was -6.11%; in that of `O=C1C2CCCN2C(=O)N1CCCCN1CCN(c2cccc(C(F)(F)F)c2)CC1` (stereo not drawn), -4.72%; in that of `CSc1nc(C)nc(C2CC2)c1C#N`, -2.16%.
Regarding `COc1cc(C(CCN2CCN(c3ccccc3)CC2)c2c(OC)cc(OC)c3ccc(=O)oc23)cc(OC)c1OC` (stereo not drawn), the inhibition is -7.5%.
Under `CC(C)(C)SCCSC1=CC(=O)CC(c2ccccc2)C1` (stereo not drawn) stands 7.66%; under `CN(C)N1C(N)=C(C#N)C(c2ccc(Br)cc2)C2=C1CCCC2=O` (stereo not drawn), -10.4%; under `O=C(Nc1ccc(Cl)cc1)/C(=C1\CCCN1)[N+](=O)[O-]`, -2.59%.
Regarding `COc1cccc(C(=O)Nc2ccc(N3CCN(C(=O)c4ccco4)CC3)cc2)c1`, the inhibition was 11.7%.
For the molecule `CCCc1cc(=O)[nH]c(SCC(=O)c2c(N)n(CC(C)C)c(=O)n(C)c2=O)n1`, the inhibition was 63.2% (active).
In the case of `CC(C)(C)OC(=O)NC(Cc1ccccc1)C(=O)NC(CSC1CCCCO1)C(=O)NN` (stereo not drawn) it was 10.4%; in that of `CCOC(=O)CNc1nc(Cl)nc(Nc2ccc(OC)cc2OC)n1`, -1.85%.
With `Cc1cc(C)c(NC(=O)CN2CCCCCC2)c(C)c1`, the inhibition is -2.78%.
On to `O=C(c1cc(-c2ccc(Cl)s2)nc2ccccc12)N1CCOCC1`, for which the inhibition is -8.28%.
On to `NC(=O)CC[C@@H]1NC(=O)[C@H](CO)NC(=O)c2cc([N+](=O)[O-])cc(I)c2NCC[C@@H](C(N)=O)NC1=O`, for which the inhibition was -1.96%.
